Measured values taken from article PMC7862700, “An all-to-all approach to the identification of sequence-specific readers for epigenetic DNA modifications on cytosine”.

How the values were obtained:
Assay in all cases: DAPPL (digital affinity profiling via proximity ligation, sequencing); 10 mM Tris-HCl pH 7.5, 50 mM NaCl, 1 mM DTT, 4% glycerol, room temperature, 30 min; GST-TFs on glutathione beads, 16-mer random dsDNA library, 0.1% formaldehyde crosslink after washing; high values mean tight binding
Details in all cases: protein: recombinant; tags: N-terminal GST; dsDNA, one strand shown
ERF = target: T1, ERF (Homo sapiens, UniProt P50548 1-548)
T1 sequence: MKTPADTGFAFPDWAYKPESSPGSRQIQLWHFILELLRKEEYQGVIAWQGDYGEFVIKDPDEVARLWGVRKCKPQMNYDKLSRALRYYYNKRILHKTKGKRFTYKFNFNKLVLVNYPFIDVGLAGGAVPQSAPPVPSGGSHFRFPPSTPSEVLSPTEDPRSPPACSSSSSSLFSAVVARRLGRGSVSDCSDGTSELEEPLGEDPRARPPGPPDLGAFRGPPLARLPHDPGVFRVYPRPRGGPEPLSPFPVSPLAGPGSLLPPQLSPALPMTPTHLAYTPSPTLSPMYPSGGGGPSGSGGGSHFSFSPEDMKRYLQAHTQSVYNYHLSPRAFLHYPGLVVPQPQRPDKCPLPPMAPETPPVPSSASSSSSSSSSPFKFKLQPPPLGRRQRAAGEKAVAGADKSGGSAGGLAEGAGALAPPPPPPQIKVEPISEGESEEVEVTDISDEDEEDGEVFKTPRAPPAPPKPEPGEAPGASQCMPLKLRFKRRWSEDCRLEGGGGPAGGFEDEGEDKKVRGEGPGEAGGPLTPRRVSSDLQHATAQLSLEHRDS
Outline: (§1)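 Binding signal is given per hexamer as its read frequency for a factor divided by its frequency in the tag-only sample. GST-fused human transcription factors were expressed in yeast, captured on glutathione beads, barcoded with DNA and pooled with that sample, then incubated with 200 nmole of a 16-mer random double-stranded DNA library in Tris/NaCl/DTT/glycerol buffer for 30 min at room temperature. The pools were then washed, crosslinked, proximity-ligated, amplified by PCR and sequenced on an Illumina NextSeq500.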

ETV3L = target: T2, ETV3L (Homo sapiens, UniProt Q6ZN32 1-361)
T2 sequence: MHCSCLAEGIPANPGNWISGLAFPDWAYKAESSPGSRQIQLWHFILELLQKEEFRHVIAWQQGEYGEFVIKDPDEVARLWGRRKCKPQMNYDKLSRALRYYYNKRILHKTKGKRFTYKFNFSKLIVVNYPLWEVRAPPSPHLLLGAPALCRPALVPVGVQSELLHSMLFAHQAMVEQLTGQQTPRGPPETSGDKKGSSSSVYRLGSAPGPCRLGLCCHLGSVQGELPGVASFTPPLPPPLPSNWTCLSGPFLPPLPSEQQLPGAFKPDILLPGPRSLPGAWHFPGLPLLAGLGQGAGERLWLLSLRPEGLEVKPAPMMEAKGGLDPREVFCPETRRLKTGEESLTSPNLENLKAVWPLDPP
Outline: as §1

ETS2 = target: T3, ETS2 (Homo sapiens, UniProt P15036 1-469)
T3 sequence: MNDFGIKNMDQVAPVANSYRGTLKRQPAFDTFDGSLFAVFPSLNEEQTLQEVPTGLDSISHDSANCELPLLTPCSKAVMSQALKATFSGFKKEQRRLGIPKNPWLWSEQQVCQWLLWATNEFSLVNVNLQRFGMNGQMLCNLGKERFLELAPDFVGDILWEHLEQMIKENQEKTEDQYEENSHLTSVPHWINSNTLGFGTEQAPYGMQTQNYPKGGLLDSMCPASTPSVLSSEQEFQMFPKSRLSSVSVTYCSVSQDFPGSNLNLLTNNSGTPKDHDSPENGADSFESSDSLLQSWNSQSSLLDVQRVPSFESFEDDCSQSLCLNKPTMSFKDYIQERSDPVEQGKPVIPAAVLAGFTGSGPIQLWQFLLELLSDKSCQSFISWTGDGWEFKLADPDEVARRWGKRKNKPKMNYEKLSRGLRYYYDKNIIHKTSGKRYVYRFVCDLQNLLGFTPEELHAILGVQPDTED
Outline: as §1

SPDEF = target: T4, SPDEF (Homo sapiens, UniProt O95238 1-335)
T4 sequence: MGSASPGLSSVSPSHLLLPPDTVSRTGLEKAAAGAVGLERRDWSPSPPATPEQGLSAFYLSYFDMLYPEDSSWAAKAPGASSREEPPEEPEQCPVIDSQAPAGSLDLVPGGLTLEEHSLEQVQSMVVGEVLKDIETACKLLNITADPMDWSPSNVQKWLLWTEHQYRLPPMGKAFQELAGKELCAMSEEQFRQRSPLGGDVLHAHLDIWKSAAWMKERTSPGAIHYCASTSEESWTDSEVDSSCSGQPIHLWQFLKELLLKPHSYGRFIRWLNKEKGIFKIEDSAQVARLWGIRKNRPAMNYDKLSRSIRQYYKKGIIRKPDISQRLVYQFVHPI
Outline: as §1

ETV7 = target: T5, ETV7 (Homo sapiens, UniProt Q9Y603 1-341)
T5 sequence: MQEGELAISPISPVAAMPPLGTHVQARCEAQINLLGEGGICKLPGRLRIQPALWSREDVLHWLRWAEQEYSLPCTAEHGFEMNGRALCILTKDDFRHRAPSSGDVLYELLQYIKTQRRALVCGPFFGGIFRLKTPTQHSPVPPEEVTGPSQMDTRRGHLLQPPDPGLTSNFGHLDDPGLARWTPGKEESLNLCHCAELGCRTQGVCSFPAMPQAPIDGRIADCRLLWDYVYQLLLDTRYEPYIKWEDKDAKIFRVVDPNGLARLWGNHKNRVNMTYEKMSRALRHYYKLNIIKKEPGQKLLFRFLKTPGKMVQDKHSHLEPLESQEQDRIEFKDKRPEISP
Outline: as §1

ELF5 = target: T6, ELF5 (Homo sapiens, UniProt Q9UKW6-2 1-255)
T6 sequence: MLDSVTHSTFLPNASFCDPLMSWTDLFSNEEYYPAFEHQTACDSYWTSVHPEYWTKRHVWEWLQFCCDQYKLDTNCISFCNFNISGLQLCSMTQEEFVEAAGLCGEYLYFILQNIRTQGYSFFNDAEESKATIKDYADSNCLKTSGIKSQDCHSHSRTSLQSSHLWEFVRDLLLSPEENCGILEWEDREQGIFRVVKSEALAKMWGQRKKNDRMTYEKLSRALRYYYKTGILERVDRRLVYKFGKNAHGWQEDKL
Outline: as §1

ETV3 = target: T7, ETV3 (Homo sapiens, UniProt P41162-2 1-143)
T7 sequence: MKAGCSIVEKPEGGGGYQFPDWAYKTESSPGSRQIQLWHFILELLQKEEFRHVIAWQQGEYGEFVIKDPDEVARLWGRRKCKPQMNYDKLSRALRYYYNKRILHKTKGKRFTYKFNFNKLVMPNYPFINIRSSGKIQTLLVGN
Outline: as §1

ETV6 = ETV6 (Homo sapiens, UniProt P41212 1-452)
ETV6, sequence (P41212 whole entry): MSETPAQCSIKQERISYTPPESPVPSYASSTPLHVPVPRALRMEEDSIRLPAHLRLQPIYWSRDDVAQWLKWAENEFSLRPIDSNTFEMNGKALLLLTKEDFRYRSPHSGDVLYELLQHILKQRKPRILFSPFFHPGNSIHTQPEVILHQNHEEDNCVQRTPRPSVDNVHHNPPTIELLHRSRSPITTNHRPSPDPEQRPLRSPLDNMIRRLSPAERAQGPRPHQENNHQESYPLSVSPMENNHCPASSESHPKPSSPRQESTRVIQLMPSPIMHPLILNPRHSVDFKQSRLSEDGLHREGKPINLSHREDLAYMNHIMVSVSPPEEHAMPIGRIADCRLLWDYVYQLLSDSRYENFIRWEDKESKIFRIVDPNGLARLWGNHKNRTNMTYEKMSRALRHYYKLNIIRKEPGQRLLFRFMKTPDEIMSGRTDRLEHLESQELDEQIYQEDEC
Outline: as §1

| Sequence | binding signal (ERF) | binding signal (ETV3L) | binding signal (ETS2) | binding signal (SPDEF) | binding signal (ETV7) | binding signal (ELF5) | binding signal (ETV3) | binding signal (ETV6) |
| --- | --- | --- | --- | --- | --- | --- | --- | --- |
| ATACAT | 1.27 fold enrichment (6-mer frequency, TF over GST control) | 1.2 fold enrichment (6-mer frequency, TF over GST control) | 1.24 fold enrichment (6-mer frequency, TF over GST control) | 1.6 fold enrichment (6-mer frequency, TF over GST control) | 1.36 fold enrichment (6-mer frequency, TF over GST control) | 1.29 fold enrichment (6-mer frequency, TF over GST control) | 1.26 fold enrichment (6-mer frequency, TF over GST control) | 1.28 fold enrichment (6-mer frequency, TF over GST control) |
| CCCTTC | 1.25 fold enrichment (6-mer frequency, TF over GST control) | 1.44 fold enrichment (6-mer frequency, TF over GST control) | 1.37 fold enrichment (6-mer frequency, TF over GST control) | 1.38 fold enrichment (6-mer frequency, TF over GST control) | 1.43 fold enrichment (6-mer frequency, TF over GST control) | 1.62 fold enrichment (6-mer frequency, TF over GST control) | 1.34 fold enrichment (6-mer frequency, TF over GST control) | 1.5 fold enrichment (6-mer frequency, TF over GST control) |
| CAATTC | 1.26 fold enrichment (6-mer frequency, TF over GST control) | 1.27 fold enrichment (6-mer frequency, TF over GST control) | 1.24 fold enrichment (6-mer frequency, TF over GST control) | 1.33 fold enrichment (6-mer frequency, TF over GST control) | 1.24 fold enrichment (6-mer frequency, TF over GST control) | 1.25 fold enrichment (6-mer frequency, TF over GST control) | 1.31 fold enrichment (6-mer frequency, TF over GST control) | 1.16 fold enrichment (6-mer frequency, TF over GST control) |
| CTGTTC | 1.52 fold enrichment (6-mer frequency, TF over GST control) | 1.31 fold enrichment (6-mer frequency, TF over GST control) | 1.44 fold enrichment (6-mer frequency, TF over GST control) | 1.29 fold enrichment (6-mer frequency, TF over GST control) | 1.42 fold enrichment (6-mer frequency, TF over GST control) | 1.52 fold enrichment (6-mer frequency, TF over GST control) | 1.51 fold enrichment (6-mer frequency, TF over GST control) | 1.44 fold enrichment (6-mer frequency, TF over GST control) |
| TCGTCT | 1.4 fold enrichment (6-mer frequency, TF over GST control) | 1.43 fold enrichment (6-mer frequency, TF over GST control) | 1.46 fold enrichment (6-mer frequency, TF over GST control) | 1.37 fold enrichment (6-mer frequency, TF over GST control) | 1.21 fold enrichment (6-mer frequency, TF over GST control) | 1.32 fold enrichment (6-mer frequency, TF over GST control) | 1.23 fold enrichment (6-mer frequency, TF over GST control) | 1.34 fold enrichment (6-mer frequency, TF over GST control) |
| TGACTT | 1.45 fold enrichment (6-mer frequency, TF over GST control) | 1.4 fold enrichment (6-mer frequency, TF over GST control) | 1.53 fold enrichment (6-mer frequency, TF over GST control) | 1.24 fold enrichment (6-mer frequency, TF over GST control) | 1.48 fold enrichment (6-mer frequency, TF over GST control) | 1.56 fold enrichment (6-mer frequency, TF over GST control) | 1.46 fold enrichment (6-mer frequency, TF over GST control) | 1.39 fold enrichment (6-mer frequency, TF over GST control) |
| CTACCG | 1.62 fold enrichment (6-mer frequency, TF over GST control) | 1.69 fold enrichment (6-mer frequency, TF over GST control) | 1.63 fold enrichment (6-mer frequency, TF over GST control) | 1.63 fold enrichment (6-mer frequency, TF over GST control) | 1.54 fold enrichment (6-mer frequency, TF over GST control) | 1.64 fold enrichment (6-mer frequency, TF over GST control) | 1.58 fold enrichment (6-mer frequency, TF over GST control) | 1.53 fold enrichment (6-mer frequency, TF over GST control) |
| GATGTA | 1.18 fold enrichment (6-mer frequency, TF over GST control) | 1.39 fold enrichment (6-mer frequency, TF over GST control) | 1.49 fold enrichment (6-mer frequency, TF over GST control) | 2 fold enrichment (6-mer frequency, TF over GST control) | 1.43 fold enrichment (6-mer frequency, TF over GST control) | 1.38 fold enrichment (6-mer frequency, TF over GST control) | 1.39 fold enrichment (6-mer frequency, TF over GST control) | 1.35 fold enrichment (6-mer frequency, TF over GST control) |
